Source: PubChem
ssDAF12 agonist = activates DAF-12 receptor from parasite S. stercoralis | hit rate 1% among 370,000 | HEK293 ssDAF-12/GRIP1 lit1-tk-luc reporter, luminescence; % of 3 µM dafachronic acid response | activation, % at 6.8 µM;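 active = activation above the mean over all tested compounds plus 3 SD, cut at about 0.9% in these data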;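 note: 0% = DMSO-only wells and 100% = 3 µM delta7-dafachronic acid wells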
SMARCA2 act = increases SMARCA2 function in MMTV reporter cells; hit rate 1% among 370,000; MG213 cells, MMTV-luciferase reporter, dexamethasone, overnight; AID 652017; activation, % at 9.1 µM; in the data active = activation above about 7.8%;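 note: 0% = vehicle wells and 100% = reference activator wells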
DAX1 inh-1 = DAX1 (NR0B1) inhibition, primary screen. HEK293T StAR-luciferase reporter, SF-1/DAX-1 repression relief. inhibition, % at 6.8 µM. hit rate 1.1% among 370,000;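 active = inhibition above the mean over all tested compounds plus 3 SD, cut at about 3.6% in these data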;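 note: 0% = DAX-1 cells with DMSO and 100% = cells lacking DAX-1 with DMSO; higher inhibition means more luminescence from relief of DAX-1 repression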
hgDAF-12 ag = activates the H. glycines DAF-12 receptor ligand-binding domain; HEK293 GAL4-hgDAF12 UAS-luciferase reporter, agonist luminescence; normalized to butyrate control; activation, % at 6.8 µM; hit rate 1.8% among 370,000; AID 687014;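 active = activation above a cutoff set at the mean of all screened compounds plus 3 SD, cut at about 10% in these data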;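 note: 0% = DMSO wells and 100% = sodium butyrate wells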
hcDAF12 agonist = activates DAF-12 receptor from parasite H. contortus. activation, % at 6.8 µM. AID 652067. HEK293 hcDAF-12 lit1-tk-luc reporter, luminescence; 0% DMSO, 100% Δ7-dafachronic acid. hit rate 1.4% among 370,000;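 active = activation above the mean of all tested compounds plus 3 SD, cut at about 5.5% in these data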;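 note: 100% = response to 3 µM Δ7-dafachronic acid high control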
DAX1 inh-2 = inhibits human nuclear receptor DAX1 | P51843 | HEK293 Gal4-DAX1 luciferase reporter, luminescence | inhibition, % at 6.75 µM | hit rate 0.99% among 340,000;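 active = inhibition above the mean over all tested compounds plus 3 SD, cut at about 4.2% in these data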;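 note: 0% = DAX1-transfected cells with DMSO and 100% = empty-vector control cells with DMSO; inhibition shows as a rise in luminescence from relieved DAX1 repression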
Target sequence (P51843 207-470 limits assumed): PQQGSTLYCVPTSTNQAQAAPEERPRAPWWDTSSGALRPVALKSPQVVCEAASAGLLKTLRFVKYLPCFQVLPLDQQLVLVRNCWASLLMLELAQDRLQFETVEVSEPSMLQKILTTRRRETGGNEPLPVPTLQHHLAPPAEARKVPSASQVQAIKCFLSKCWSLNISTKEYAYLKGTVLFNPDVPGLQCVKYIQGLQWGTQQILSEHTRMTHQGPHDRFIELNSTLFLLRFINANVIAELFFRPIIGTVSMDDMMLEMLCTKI
Active calls of the source: *; . = not tested or not shown. Shown are actives, neighbours in structure and some others; about 4.8% of the full set was active somewhere.

SMILES | ssDAF12 agonist | SMARCA2 act | DAX1 inh-1 | hgDAF-12 ag | hcDAF12 agonist | DAX1 inh-2
COC(=O)c1c(NC(=O)COc2ccc(Cl)cc2)sc2c1CC(C)(C)NC2(C)C | 0 | 5 | -1 | 0 | -1 | 0
O=C(O)CCc1ccc(-c2cccs2)n1NC(=O)c1ccc(O)cc1 | -1 | -3 | 0 | 2 | 0 | -2
COc1ccc(C2C(C(=O)NCC3CCCO3)CCC(=O)N2c2ccc3c(c2)OCO3)cc1 (stereo not given) | -1 | 1 | 1 | -2 | -1 | 4.4*
Cc1ccc(Nc2cc(C)nc(-c3ccccc3O)n2)cc1 | -1 | 4 | 0 | 13* | 0 | 2
O=C(Nc1nnc(SCC(=O)N2CCCCC2)s1)c1ccccc1F | -1 | -2 | 1 | 6 | -1 | -1
CCOC(=O)N1CCN(C(c2ccc(C(C)C)cc2)c2sc3nc(C)nn3c2O)CC1 (stereo not given) | -1 | 1 | -1 | -3 | -2 | 0
Cc1cccc(-c2nnc(-c3ccc(N)cc3)o2)c1 | -1 | -4 | 3 | 7 | 3 | 0
CC(C)(C)c1ccc2c(c1)OC(C(=O)N/N=C\c1ccncc1)CO2 (stereo not given) | -1 | -5 | 1 | -1 | -1 | 2
CCN(Cc1ccccc1)c1ccc(N=Nc2nn(C)c(C)c2[N+](=O)[O-])cc1 | -2 | 0 | 0 | 7 | -2 | -1
CCCCC1(C)Nc2ccccc2-c2nc3ccccc3n21 (stereo not given) | 0 | 6 | 2 | 11* | 3 | 3
Clc1ccc(-c2nc3c4ccccc4ccn3c2Cc2cccc(Cl)c2)cc1 | 1 | 2 | 1 | 7 | 5.9* | .
CCn1c2ccccc2c2nnc(SCC(=O)NC(CC(C)C)C(=O)OC)nc21 (stereo not given) | -1 | 7.8* | 0 | 1 | -1 | 1
O=C(COc1ccc2c(c1)OCO2)Nc1ccccc1F | 0 | 6 | 3 | 13* | 4 | 4
COc1cccc2sc3cc(C#CC4(O)CCCCC4)ccc3c(=O)c12 | 1 | 5 | 2 | 10* | 2 | 1
Cc1cccnc1NC(=S)NC(=O)/C=C/c1ccccc1 | -1 | 5 | 1 | 12* | 1 | 2
C/C(=N/NC(=O)c1cnccn1)c1ccncc1 | 0 | -1 | 1 | 6 | 0 | 0
CCOc1ccccc1C(=O)Nc1ccccc1-c1ccccc1 | -1 | 1 | 0 | -1 | 5.7* | 0
CCOc1ccc(-c2nc(CSc3nnc(N)s3)cs2)cc1 | 0 | 4 | 1 | 12* | 3 | 1
O=C(COc1ccccc1Cl)NC(=S)N1CCc2ccccc21 | -1 | 5 | 1 | 2 | 5.9* | 0
CC(C)C1C(=O)N(Cc2cn(CC3CCCCC3)nn2)CCS(=O)(=O)N1Cc1ccc(-c2ccc(Cl)cc2)cc1 (stereo not given) | -1 | -3 | -1 | -4 | 0 | -1
Cc1c(NC(=O)CC(O)(C(F)(F)F)C(F)(F)F)c(=O)n(-c2ccccc2)n1C | -1 | 0 | 1 | 4 | 1 | 0
Cc1ccc(/C=C/C(=O)Nc2ccncc2)o1 | -2 | -2 | 0 | 0 | -2 | -1
COc1ccc(NC(=O)c2ccco2)cc1NC(=O)COc1ccccc1[N+](=O)[O-] | -1 | -2 | 0 | -1 | 1 | 4.6*
CCOc1ccccc1CN1CCN(S(=O)(=O)CC)CC1 | -1 | 1 | 0 | -1 | 0 | 1
CN(Cc1cccc(Cl)c1Cl)C(=O)CCNC(=O)c1ccco1 | 0 | -6 | 4.1* | -1 | 3 | -1
SMILES | ssDAF12 agonist | SMARCA2 act | DAX1 inh-1 | hgDAF-12 ag | hcDAF12 agonist | DAX1 inh-2
O=[N+]([O-])c1ccc2c(c1)[nH]c(=S)n2-c1ccccc1 | -1 | 2 | 0 | -1 | 1 | 2
COc1ccc(C(=O)Nc2cccc(-c3ccc(N4CCOCC4)nn3)c2)cc1OC | 0 | 5 | 2 | 3 | 1 | 1
C[C@@H]1CN([C@H](C)CO)C(=O)CCCn2cc(nn2)CO[C@H]1CN(C)C(=O)Nc1cccc(Oc2ccccn2)c1 | -1 | -5 | 0 | 0 | -1 | 6.3*
CCOC(=O)C(=CNc1ccc(C)cc1C)C(=O)OCC | -2 | 7 | -1 | -1 | -1 | 0
NS(=O)(=O)c1ccc(NC(=O)c2cccc3cc4ccccc4nc23)cc1 | 0.9* | 1 | -3 | 1 | -3 | -1
CCCC(=O)N1CCC(Cc2ccccc2)CC1 | -1 | -1 | 0 | -1 | -1 | -1
CC(=O)Nc1ccc(/C(C)=N/NC(=O)c2ccncc2)cc1 | -1 | -2 | 0 | 2 | -1 | 0
COc1cccc(COC(=O)Nc2ccccc2)c1OC | 0 | 0 | 3 | 12* | 2 | .
CCOc1ccc(CCN2CN(CC)CNC2=S)cc1OCC | 0 | 2 | 0 | -1 | -2 | 4.9*
COc1cccc(-c2noc(CCC(=O)NC3CCCCC3)n2)c1 | -1 | 6 | 0 | 3 | -1 | 0
COC(=O)[C@H]1Cc2c([nH]c3ccccc23)[C@H](c2ccccc2)N1 | 0 | -1 | 0 | 0 | 6.4* | 1
Clc1cccc(-c2nc3c4ccccc4ccn3c2CC2CCCCC2)c1 | 1.1* | 0 | 2 | 3 | 4 | .
CCN(CC)C(=O)c1sc(NC(=O)c2ccncc2)c(C(=O)OC)c1C | -1 | 1 | 0 | -1 | -1 | -1
COCCNC(=O)C(c1ccc(C)cc1)N(C(=O)CCC(=O)Nc1ccccn1)C1CCCCC1 (stereo not given) | -1 | -4 | 0 | 0 | -2 | 0
O=C(c1cc([N+](=O)[O-])cc([N+](=O)[O-])c1)N1CCCc2ccccc21 | -1 | 0 | 0 | -3 | -1 | 0
Cc1ccc(C(=O)COC(=O)c2ccco2)cc1C | 1.0* | 2 | -1 | 2 | 0 | 1
Cn1c(C(=O)c2ccccc2[N+](=O)[O-])nc2ccccc21 | 0 | -1 | -1 | 4 | 5.8* | 1
Cc1cc(S(=O)(=O)Nc2c(C(=O)O)[nH]c3ccccc23)ccc1F | 1.1* | -2 | 0 | 1 | 2 | 0
CS(=O)(=O)c1ccccc1C(=O)Nc1cc2c(cc1C(=O)O)OCCCO2 | -1 | -3 | 1 | 1 | 0 | 5.8*
Cc1ccc(NC(=O)CSc2nc3c([nH]c4ccccc43)c(=O)n2C)cc1 | 0 | 1 | 0 | -3 | 3 | 0
CC(=O)Oc1ccc(/C=C2/Oc3ccccc3C2=O)cc1 | -1 | 1 | 0 | 1 | 1 | 5.3*
